Among the data in PubChem BioAssay (NCATS) are Potency values, retold here.

The test system of one experiment is AA1029. Nature of the experiment: qHTS profiling for inhibitors of Plasmodium falciparum proliferation (AID 504749). Also: nearly all actives have a fitted effect of over 60% in size. Also: potency is read from the fitted curve at half-maximal effect. The settings on record: P. falciparum in erythrocytes, SYBR Green DNA, 72 h; series mostly up to 28.7 µM. The procedure, abridged:
(§1)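 SYBR Green fluorescence of parasite DNA, read after lysis and overnight dark incubation, measured growth over 72 h in erythrocyte culture at 0.3% parasitemia and 2.5% hematocrit. Data normalised to DMSO and 0.29 uM artemisinin, with plate-drift correction.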
In general terms: qHTS replaces the single test concentration by a dilution series.

For the next experiment, the system named is AS120. Described as above. The settings on record: P. falciparum in erythrocytes, SYBR Green DNA, 72 h; series mostly up to 28.7 µM. The procedure, abridged: as §1
A further experiment relates to ATS189. The experiment is described as above. The following applies: P. falciparum in erythrocytes, SYBR Green DNA, 72 h; series mostly up to 28.7 µM. Summed up:
as §1

Another experiment relates to C2A. Described as above. The settings on record: P. falciparum in erythrocytes, SYBR Green DNA, 72 h; series mostly up to 28.7 µM. Summed up: as §1
In another experiment the test system is CP194. The description is as above. The following applies: P. falciparum in erythrocytes, SYBR Green DNA, 72 h; series mostly up to 28.7 µM. The procedure, abridged:
as §1

In the next experiment the test system is CP201. Described as above. The following applies: P. falciparum in erythrocytes, SYBR Green DNA, 72 h; series mostly up to 28.7 µM. The procedure, abridged: as §1
In the next experiment the test system is CP203. Described as above. The settings on record: P. falciparum in erythrocytes, SYBR Green DNA, 72 h; series mostly up to 28.7 µM. The procedure, abridged:
as §1

The test system of the next experiment is CP217. The description is as above. The following applies: P. falciparum in erythrocytes, SYBR Green DNA, 72 h; series mostly up to 28.7 µM. The procedure, abridged:
as §1

The test system of a further experiment is CP237. The experiment is described as above. The settings on record: P. falciparum in erythrocytes, SYBR Green DNA, 72 h; series mostly up to 28.7 µM. Summed up: as §1
Another experiment has as its system CP250. The experiment is described as above. The settings on record: P. falciparum in erythrocytes, SYBR Green DNA, 72 h; series mostly up to 28.7 µM. Summed up:
as §1

The subject of a further experiment is CP256. The description is as above. The following applies: P. falciparum in erythrocytes, SYBR Green DNA, 72 h; series mostly up to 28.7 µM. Summed up:
as §1

For a further experiment, the system named is CP268. Described as above. The settings on record: P. falciparum in erythrocytes, SYBR Green DNA, 72 h; series mostly up to 28.7 µM. Summed up:
as §1

The subject of another experiment is CP297. Described as above. The following applies: P. falciparum in erythrocytes, SYBR Green DNA, 72 h; series mostly up to 28.7 µM. The procedure, abridged: as §1
A further experiment relates to CP305. The experiment is described as above. The following applies: P. falciparum in erythrocytes, SYBR Green DNA, 72 h; series mostly up to 28.7 µM. Summed up:
as §1

The test system of another experiment is CP325. The description is as above. The settings on record: P. falciparum in erythrocytes, SYBR Green DNA, 72 h; series mostly up to 28.7 µM. Summed up:
as §1

In another experiment the test system is HB3. The description is as above. The settings on record: P. falciparum in erythrocytes, SYBR Green DNA, 72 h; series mostly up to 28.7 µM. Summed up:
as §1

A further experiment concerns PC15. Described as above. The settings on record: P. falciparum in erythrocytes, SYBR Green DNA, 72 h; series mostly up to 28.7 µM. The procedure, abridged:
as §1

The next experiment deals with PC49. The experiment is described as above. The settings on record: P. falciparum in erythrocytes, SYBR Green DNA, 72 h; series mostly up to 28.7 µM. Summed up:
as §1

Another experiment relates to TAB109. The description is as above. The settings on record: P. falciparum in erythrocytes, SYBR Green DNA, 72 h; series mostly up to 28.7 µM. The procedure, abridged:
as §1

Experiment [1] is described as follows: S16 Schwann cell PMP22 intronic element beta-lactamase assay (AID 624044; calls by dose curve; also: nearly all actives have a fitted effect of over 15% in size). The settings on record: S16 rat Schwann cells, PMP22 element beta-lactamase FRET, 24 h; ratio activity, negative = inhibition: at 38.3 µM (top of the series). Summed up: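 Beta-lactamase reporter under a PMP22 intronic regulatory element in stable S16 rat Schwann cells; 24 h compound exposure. 460 nm blue signal normalized between DMSO (0%) and potassium clavulanate, with 535 nm FRET tracking viability; curves classed by r2 and response.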

Records with an inconclusive call do not appear. Values without a mark were called inactive. The source made the active and inactive calls. Unless noted, calls follow the shape of the dose curve; as a rule, active = well fitted inhibition curve with a large enough effect; inconclusive = small, poorly fitted or top-dose-only effect; inactive = flat fitted curve, though single readings scatter.

Regarding `C=C(CC[C@@H](C)[C@H]1CCC2[C@]1(C)CC[C@]13C[C@@]14CCC(OC(=O)/C=C/c1ccc(O)c(OC)c1)C(C)(C)[C@@H]4CC[C@@]23C)C(C)C` (stereo partly drawn), the Potency result with AA1029, with AS120, in the experiment on ATS189, in the experiment with C2A, in the experiment with CP194 and in the experiment on CP201 was “inactive” throughout. Further, the Potency entry with CP203, with CP217, in the experiment with CP237, with CP250, with CP256 and in the experiment on CP268 was “inactive” each time. Further, the Potency entry in the experiment on CP297, in the experiment with CP305, in the experiment with CP325, in the experiment on HB3, in the experiment on PC15 and in the experiment on PC49 was “inactive” in each case. Also, the Potency entry in the experiment on TAB109 is “inactive”.
On to `C[C@]12CCC(=O)C=C1[C@@H]1C[C@H]1[C@H]1[C@@H]3[C@@H]4C[C@H]4[C@@]4(CCC(=O)O4)[C@@]3(C)CC[C@@H]12`, for which the Potency result (in experiment [1]; in the experiment with AA1029; in the experiment with AS120; in the experiment with ATS189; in the experiment on C2A; with CP201) was “inactive” in each case. For the same compound, the Potency result in the experiment with CP203, with CP217, with CP237, in the experiment on CP250, in the experiment on CP256 and in the experiment on CP268 was “inactive” throughout. In addition, the Potency entry in the experiment on CP297, in the experiment on CP305, in the experiment on CP325, with HB3, in the experiment with PC15 and with PC49 was “inactive” in each case. The Potency entry in the experiment with TAB109 is “inactive”.
`CN(C)CC[C@@](O)(c1ccccc1)c1ccccc1Cl`: the Potency in the experiment on AA1029 was 4.47 µM (active); with AS120, 8.91 µM (active); with ATS189 it was 5.62 µM (active); with CP194, 7.57 µM (active); with CP217, 12.6 µM (active); in the experiment with CP237, 1.41 µM (active). In addition, the Potency in the experiment on CP256 is 5.62 µM (active); in the experiment with CP268, 13.5 µM (active); in the experiment on CP297 it was 5.36 µM (active); in the experiment with CP325, 7.57 µM (active); with PC15, 7.08 µM (active); with TAB109, 7.08 µM (active).
In the case of `C/C(=C(/CCOC(=O)C(C)C)SS/C(CCOC(=O)C(C)C)=C(\C)N(C=O)Cc1cnc(C)nc1N)N(C=O)Cc1cnc(C)nc1N`, the Potency result (in [1]; in the experiment with AA1029; with AS120; with ATS189; with C2A; with CP194) was “inactive” each time. Moreover, the Potency entry in the experiment on CP201, in the experiment with CP203, in the experiment on CP217, in the experiment on CP237, with CP250 and in the experiment with CP256 was “inactive” in each case. Moreover, the Potency result in the experiment with CP268, with CP297, in the experiment on CP305, in the experiment with CP325, with HB3 and in the experiment on PC15 was “inactive” in each case. In addition, the Potency result with PC49 and in the experiment on TAB109 was “inactive” each time.
For `CC1CN(c2c(F)c(N)c3c(=O)c(C(=O)O)cn(C4CC4)c3c2F)CC(C)N1` (stereo not drawn), the Potency entry (in experiment [1]; in the experiment on AA1029; with AS120; in the experiment with ATS189; in the experiment with C2A; in the experiment on CP194) was “inactive” in each case. In addition, the Potency entry with CP201, in the experiment on CP203, with CP217, in the experiment with CP237, in the experiment with CP250 and in the experiment on CP256 was “inactive” in each case. The Potency result in the experiment on CP268, in the experiment with CP297, in the experiment on CP305, in the experiment on CP325, in the experiment with HB3 and with PC15 was “inactive” in each case. Besides, the Potency entry in the experiment on PC49 and with TAB109 was “inactive” each time.
`CC1(C)SC2[C@@H](N=CN3CCCCCC3)C(=O)N2[C@H]1C(=O)O` (stereo partly drawn): the Potency entry (in [1]; with AA1029; in the experiment on AS120; in the experiment on ATS189; with C2A; with CP194) was “inactive” each time. For the same compound, the Potency result in the experiment with CP201, in the experiment on CP203, in the experiment on CP217, in the experiment on CP237, in the experiment with CP250 and in the experiment on CP268 was “inactive” each time. Further, the Potency result with CP305, in the experiment on CP325, in the experiment with HB3, with PC15, with PC49 and in the experiment on TAB109 was “inactive” in each case.
